Data on 24 molecules can be found in ChEMBL document CHEMBL1157539, “Thousands of chemical starting points for antimalarial lead identification” (Nature, 2010).

Format in all cases: functional
Assay [1] has as its system Plasmodium falciparum. The assay can be described thus: GSK_TCMDC: Inhibition of Plasmodium falciparum 3D7 in whole red blood cells, using parasite LDH activity as an index of growth. Test compounds present at 2uM.
Assay [2] concerns Plasmodium falciparum. The assay can be described thus: GSK_TCMDC: Inhibition of Plasmodium falciparum Dd2 in whole red blood cells, using parasite LDH activity as an index of growth. Test compounds present at 2uM.
The subject of another assay is HepG2. The assay can be described thus: GSK_TCMDC: Percent inhibition of human HepG2 cell line. Test compounds present at 10uM.

For the molecule `O=C(NC1CCN(Cc2ccccc2)CC1)c1ccc(-c2nc3cc4ccccc4cc3[nH]2)s1`, the Inhibition in the assay on Plasmodium falciparum [1] turned out to be 99%; with Plasmodium falciparum [2] it was 25%; in the assay with HepG2 it was 13%.

As to `CN1CCN(c2ccnc3cc4c(cc23)N(C(=O)Nc2ccc(-c3ccncc3)c3ccccc23)CC4)CC1.Cl`, the Inhibition was 100% in the assay on Plasmodium falciparum [1], 97% in the assay on Plasmodium falciparum [2] and 10% in the assay on HepG2.

Take `CC(C)(C)Nc1cc(C2CC2)nc(-c2ccccn2)n1`: the Inhibition in the assay with Plasmodium falciparum [1] was 88%; in the assay with Plasmodium falciparum [2], 75%; in the assay with HepG2, 0%.

On to `COc1ccc(Nc2nccc(-c3ccc4c(-c5ccsc5)cnc(N)c4c3)n2)cc1`, for which the Inhibition turned out to be 100% in the assay with Plasmodium falciparum [1], 98% in the assay on Plasmodium falciparum [2] and 38% in the assay with HepG2.

On to `Cc1cc(=NN=Cc2ccccc2Cl)c2ccc(F)cc2[nH]1`, for which the Inhibition amounted to 100% in the assay with Plasmodium falciparum [1], 100% in the assay with Plasmodium falciparum [2] and 6% in the assay with HepG2.

As for `COc1c(C2CCN(CCN3CCC(NC(=O)c4ccc(-c5ccc(C(F)(F)F)cc5)cc4)CC3)CC2)ccc2c1CCCC2`, the Inhibition in the assay with Plasmodium falciparum [1] was determined as 82%; with Plasmodium falciparum [2], 35%; in the assay on HepG2, 42%.

As to `CC(NC(=O)c1ccc(O)c(-c2ccc(Cl)c(Cl)c2)c1)C(=O)NC1CCCCC1` (configuration not stated), the Inhibition in the assay with Plasmodium falciparum [1] was determined as 96%; in the assay with Plasmodium falciparum [2] it was 82%; in the assay with HepG2, 0%.

On to `Cc1ccc(NC(=O)Nc2ccc(Br)cc2)cc1OCCN(C)C`, for which the Inhibition in the assay on Plasmodium falciparum [1] is 84%; in the assay on Plasmodium falciparum [2], 15%; in the assay with HepG2 it was 13%.

Take `O=C(Cc1ccc(Cl)cc1)Nc1cc(Cl)ccc1Cn1cnc(N2CCNCC2)cc1=O.O=C(O)C(F)(F)F`: the Inhibition in the assay with Plasmodium falciparum [1] amounted to 97%; in the assay with Plasmodium falciparum [2] it was 2%; in the assay with HepG2, 9%.

With `CN(C)C(CNC(=O)c1cc(-c2ccncc2)c(-c2cc3ccccc3[nH]2)o1)c1ccccc1.O=C(O)C(F)(F)F` (configuration not stated), the Inhibition in the assay on Plasmodium falciparum [1] came to 96%; with Plasmodium falciparum [2], 62%; with HepG2, 3%.

For `CCCN1CCN(CCCNc2c3ccccc3nc3ccccc23)CC1.Cl`, the Inhibition in the assay on Plasmodium falciparum [1] was 99%; in the assay on Plasmodium falciparum [2], 0%; in the assay with HepG2, 36%.

For `CC1CCCN(S(=O)(=O)c2cc(Br)cc3c2N(C(=O)C2CC2)CC3)C1` (configuration not stated), the Inhibition turned out to be 83% in the assay with Plasmodium falciparum [1], 70% in the assay on Plasmodium falciparum [2] and 0% in the assay on HepG2.

As to `O=C(Cc1c[nH]cn1)Nc1ccc(-c2cccc(-c3nc4cc(C(F)(F)F)ccc4[nH]3)c2)cc1`, the Inhibition with Plasmodium falciparum [1] was 100%; in the assay with Plasmodium falciparum [2] it was 95%; in the assay with HepG2, 20%.

With `CCCCN(CCCC)Cc1cc(Nc2ccnc3cc(Cl)ccc23)ccc1O.Cl`, the Inhibition with Plasmodium falciparum [1] was 100%; with Plasmodium falciparum [2], 87%; in the assay on HepG2, 67%.

For the molecule `O=C(Nc1ccc(-c2ccc(-c3nc4ccccc4[nH]3)cc2)cc1)Nc1ccc(Cl)c(Cl)c1`, the Inhibition in the assay with Plasmodium falciparum [1] is 100%; in the assay on Plasmodium falciparum [2], 100%; in the assay on HepG2 it was 68%.

As for `Cc1cc(NC2CCCC2)nc(Nc2ccccc2F)n1`, the figures for the Inhibition in the assay with Plasmodium falciparum [1], with Plasmodium falciparum [2] and in the assay with HepG2 were 97%, 53% and 24%, respectively.

Consider `CCOC(=O)c1nc(-c2cc(Cl)nc(Cl)c2)[nH]c1NC(=S)NCCCN1CCOCC1`, for which the Inhibition stood at 89% with Plasmodium falciparum [1], 71% in the assay with Plasmodium falciparum [2] and 13% in the assay on HepG2.

With `Cc1ccc(CNc2ccc3ncc(-c4cccc(C(=O)NCCN(C)C)c4)n3n2)c(C)c1`, the Inhibition in the assay on Plasmodium falciparum [1] was found to be 100%; with Plasmodium falciparum [2], 78%; with HepG2, 97%.

For the molecule `O=C(/C=C/c1ccc(Cl)c(Cl)c1)NCCCCCCN1CCCN(C(=O)Nc2cccc(C(F)(F)F)c2)CC1`, the Inhibition came out at 95% with Plasmodium falciparum [1], 0% in the assay with Plasmodium falciparum [2] and 25% in the assay with HepG2.

Take `CCOC(=O)C(NC(=O)Cc1ccccc1)C(C)C` (configuration not stated): the Inhibition with Plasmodium falciparum [1] is reported as 96%; in the assay on Plasmodium falciparum [2], 98%; with HepG2 it was 39%.

Consider `Cc1ccc(NC(=O)NC2CCN(CCCCCNC(=O)/C=C/c3ccc(Cl)c(Cl)c3)CC2)cc1`, for which the Inhibition with Plasmodium falciparum [1] was 100%; with Plasmodium falciparum [2], 19%; with HepG2 it was 41%.

With `Cc1noc(C)c1-c1cccc(CNCc2cccc(-c3cccc(-c4nc5cc(F)ccc5[nH]4)c3)c2)c1.O=C(O)C(F)(F)F`, the figures for the Inhibition in the assay with Plasmodium falciparum [1], with Plasmodium falciparum [2] and in the assay with HepG2 were 100%, 73% and 18%, respectively.

With `CC(=O)Nc1ccc(CN2CCC(NC(=O)c3ccc(-c4cccc(Cl)c4)s3)CC2)cc1.O=C(O)C(F)(F)F`, the figures for the Inhibition in the assay on Plasmodium falciparum [1], in the assay on Plasmodium falciparum [2] and in the assay on HepG2 were 97%, 59% and 34%, respectively.

On to `Oc1ccc(-c2cncc(NCc3ccc(F)c(F)c3)c2)cc1`, for which the values for the Inhibition in the assay with Plasmodium falciparum [1], in the assay on Plasmodium falciparum [2] and in the assay on HepG2 were 95%, 80% and 0%, respectively.
